# Data taken from ChEMBL document CHEMBL1157539, “Thousands of chemical starting points for antimalarial lead identification” (Nature, 2010).
# How the values were obtained:
# Type in all cases: functional
# Plasmodium falciparum [1] = assay: GSK_TCMDC: Inhibition of Plasmodium falciparum 3D7 in whole red blood cells, using parasite LDH activity as an index of growth. Test compounds present at 2uM
# Plasmodium falciparum [2] = assay: GSK_TCMDC: Inhibition of Plasmodium falciparum Dd2 in whole red blood cells, using parasite LDH activity as an index of growth. Test compounds present at 2uM
# HepG2 = assay: GSK_TCMDC: Percent inhibition of human HepG2 cell line. Test compounds present at 10uM.
Compound,Inhibition (Plasmodium falciparum [1]) [%],Inhibition (Plasmodium falciparum [2]) [%],Inhibition (HepG2) [%]
CN1CCCc2ccc(NC(=O)Nc3ccc(-c4ccccc4)cc3)cc2C1,97,47,23
Cc1cccc(-c2cc3cc(Nc4ccnc5cc(-c6nccs6)ccc45)ccc3[nH]2)c1.Cl,100,100,0
Cc1ccc(-n2c(=O)c3cccnc3n2CC(=O)Nc2cccc(C)c2C)cc1,96,20,9
O=C(Nc1nc(-c2ccccn2)cs1)c1ccc(Br)s1,96,84,40
CCOC(=O)NCCSC(C)(C)[C@H](NC(=O)[C@H](Cc1cc2ccccc2s1)[C@H](CC)N(O)C=O)C(=O)Nc1nccs1,98,98,11
O=C(/C=C/c1ccc(C(F)(F)F)cc1)NCCCCCN1CCCN(C(=O)Nc2ccc(Cl)cc2)CC1,99,0,28
CCCCC1(c2ccc(F)cc2)NC(=O)N(CC(=O)c2cc(C)n(Cc3ccco3)c2C)C1=O (stereo not given),82,28,6
Cc1cc(N[C@@H](Cc2ccccc2)C(=O)Nc2ccccc2)nc(NCCN2CCCC2)n1.O=C(O)C(F)(F)F,94,0,8
Cc1cccc2nc(-c3ccc(-c4cccc(CN5CCCC5CN)c4)cc3)[nH]c12.O=C(O)C(F)(F)F (stereo not given),91,32,7
O=C(Nc1ccc(F)cc1F)NC1CCN(CCCCCNC(=O)C2CC2c2ccc(Cl)c(Cl)c2)CC1 (stereo not given),100,32,41
CCCCCCCCc1c(C)nc(C)c(C#N)c1O,97,96,0
Cc1c(C(=O)N2CCCC(C(F)(F)F)C2)sc2cccc(F)c12 (stereo not given),99,89,0
COc1ccc(-c2cccc(NC(=O)c3ccc(C#N)cc3)c2)cc1CN1CCN(C)CC1.O=C(O)C(F)(F)F,93,2,24
CCC(C)NS(=O)(=O)c1ccc2nc(Nc3ccc(C)cc3)n(C3CCCCC3C)c2c1 (stereo not given),95,99,1
C=C(C)C1CC=C(CN2CCCC(n3ccc4cc(NC(=O)c5ccco5)ccc43)CC2)CC1 (stereo not given),90,95,13
CCn1ncc2c(N3CCCC3=O)cc(C(=O)N[C@@H](Cc3ccccc3)[C@H](O)CNC(C)(C)c3cccc(OC)c3)cc21,98,97,6
CCOC(=O)CC[C@@H](NC(=O)c1ccc(NCc2ccc3ccc4nc(C)[nH]c(=O)c4c3c2)cc1F)C(=O)N[C@@H](Cc1c[nH]c2ccccc12)C(=O)OCC,98,77,45
Cn1cncc1C(=O)Nc1cccc(-c2ccc(-c3nc4cc(C(F)(F)F)ccc4[nH]3)cc2)c1,97,98,4
Cc1ccoc1C(=O)Nc1cccc(-c2cccc(-c3nc4cc(C(F)(F)F)ccc4[nH]3)c2)c1,98,37,39
COc1ccc(S(=O)(=O)Nc2cc(Br)cc3c2OCCC3)cc1N1CCN(C(=O)C(Cl)(Cl)Cl)CC1,90,51,4
C[C@H]1CN(Cc2cccc(-c3cc(CNC(=O)c4cccc(CN5CCN(CCOc6ccccc6)CC5)c4)ccc3F)c2)CCN1.O=C(O)C(F)(F)F,91,88,59
Cn1nc(-c2ccc(CNC3CCc4ccccc43)cc2)c2cnc(NCCCN3CCCC3)nc21 (stereo not given),92,22,27
CC(=O)Nc1cccc(C(=O)Nc2cccc(-c3cccc(-c4nc5ccccc5[nH]4)c3)c2)c1,100,66,41
Cc1nc2ccc(NC(=O)c3cc(S(=O)(=O)N(C)C)ccc3Cl)cc2s1,91,77,20
Cc1nc2ccccc2n1C1CC2CCC(C1)N2CCCC1(c2ccccc2)CCN(C(=O)OCc2ccccc2)CC1.O=CO (stereo not given),90,29,46
